For 90 molecules, activation results are on record in PubChem BioAssay AID624169 (The Scripps Research Institute Molecular Screening Center, 2012).

SMILES strings stand for the structures. In all, about 360,000 compounds went through this assay and about 2,400 (0.67%) were called active. The sample holds actives, similar compounds and a random draw of the others, so the mix is not that of the screen. Unmarked numbers belong to inactive results.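 How the source made its calls: active means activation above a run cutoff, the mean activation of all tested compounds plus 3 SD (cut at about 14% in these data); inactive means the rest.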

The assay deals with 5-hydroxytryptamine receptor 2A (Mus musculus) (UniProt P35363). Briefly: mouse Htr2a agonists via beta-arrestin recruitment, primary screen, cell-based, luminescence (AID 624169).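 Further: 0% = plate median of compound wells and 100% = 30 µM serotonin.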 Conditions: CHO-K1 mHTR2A beta-arrestin complementation, at 7.6 µM, stronger effect = higher value, percent of 30 µM serotonin response. In general terms: Arrestin recruitment assays detect the binding of arrestin to an activated receptor.
Chain of 5-hydroxytryptamine receptor 2A (Mus musculus) (P35363 whole entry, looked up): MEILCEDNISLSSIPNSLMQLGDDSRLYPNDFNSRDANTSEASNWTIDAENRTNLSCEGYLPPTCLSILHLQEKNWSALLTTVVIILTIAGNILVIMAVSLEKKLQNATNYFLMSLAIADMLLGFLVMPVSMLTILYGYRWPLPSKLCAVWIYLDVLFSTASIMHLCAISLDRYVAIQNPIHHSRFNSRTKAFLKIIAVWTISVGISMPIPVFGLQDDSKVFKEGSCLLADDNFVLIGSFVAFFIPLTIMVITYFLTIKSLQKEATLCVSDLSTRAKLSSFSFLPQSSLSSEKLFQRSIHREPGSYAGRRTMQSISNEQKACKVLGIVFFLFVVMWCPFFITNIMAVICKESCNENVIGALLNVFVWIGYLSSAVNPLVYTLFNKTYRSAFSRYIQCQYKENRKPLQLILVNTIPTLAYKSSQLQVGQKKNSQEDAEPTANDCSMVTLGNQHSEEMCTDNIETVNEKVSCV
Regarding `COc1ccc(CNC(=O)c2ccc(NS(=O)(=O)c3ccc4[nH]c(=O)[nH]c4c3)cc2)cc1OC`, the activation is 16.1% (active).

Consider `COc1cc(NC(=O)COC(=O)c2cc(S(=O)(=O)N3CCOCC3)ccc2F)cc(OC)c1`, for which the activation is 2.06%. For the molecule `CC1=NCCN1S(=O)(=O)c1cccc([N+](=O)[O-])c1`, the activation is -2.76%. The same measure for `Cc1ccc(C(=O)N/C(=C/c2cccs2)C(=O)NCC2CCCO2)cc1` (stereo not given): 6.31%; for `COc1ccccc1-c1nn(Cc2ccccc2)cc1C(=O)N1CCN(c2ncccn2)CC1`: 11.3%; for `Cc1nnc(C)c2c(C)n(N)c(C)c12`: -1.02%.

Turning to `CCCCn1c(N)c(N(CCOC)C(=O)c2sc3ccccc3c2Cl)c(=O)[nH]c1=O`, the activation is -2.4%. With `Cc1ccc(/C=N/NC(=S)NC2CCCCC2)o1` the figure was 4.42%; with `O=C(COC(=O)CCOc1ccccc1)Nc1cc(S(=O)(=O)N2CCCCC2)ccc1Cl`, 2.8%. With `CC(C)NC(=O)CSc1nnc(COc2ccccc2Cl)o1` the figure was 0.27%; with `COc1ccc(-c2nc3cc([N+](=O)[O-])ccc3o2)cc1OC`, 15.3% (active); with `COc1ccccc1CNC(=O)Cn1c(=O)oc2cc(Cl)ccc21`, -2.35%. The same measure for `O=C(CSc1nnc(Nc2ccccc2F)s1)NC1CCCC1`: -5.06%.

In the case of `Cc1cc(O)c(C2(O)C(=O)Nc3ccccc32)cc1C` (stereo not given), the activation is -4.53%.

`COC(=O)[C@@]1(Cc2ccc(F)cc2)[C@H]2c3cc(C(=O)N4CCCC4)n(Cc4ccc(OC(F)(F)F)cc4)c3C[C@H]2CN1C(=O)c1ccccc1`: the activation was 1.1%.

As for `Cc1c(Br)c([N+](=O)[O-])nn1CC(=O)Nc1sc2c(c1C(=O)OC(C)C)CCC(C)C2` (stereo not given), the activation is 2.43%. With `CN[C@H]1C[C@H]2c3cc(Oc4ccccc4C)ccc3CCN2C(=O)[C@H]1[C@H](C)O` the figure was 0.5%. For `O=C(c1cccs1)N1CCN(Cc2ccc3c(c2)OCO3)CC1`, the activation was 25.9% (active). For the molecule `O=C(c1cc2ccccc2o1)N1CCN(Cc2ccccc2)CC1`, the activation was -4.53%. With `COC(=O)c1ccc(CSc2nnc(NC(C)C)s2)cc1` the figure was 16% (active). For the molecule `Cc1ccccc1-n1nc(SCC(=O)O)sc1=S`, the activation was -1.31%. As to `CCN(CCn1cccn1)Cc1nc(-c2ccc(C(=O)OC)cc2)no1`, the activation is 2.48%. As to `O=C(OCC(=O)N1CCOCC1)c1ccc(N2CCOCC2)c([N+](=O)[O-])c1`, the activation was -5.4%. As to `CC(=O)Nc1ccc(OCC(O)CN2CCN(c3ccccc3Cl)CC2)cc1` (stereo not given), the activation is 2.24%. With `C/C(=N\NC(=O)CSc1nc2ccccc2c(=O)n1-c1ccccc1C)c1cccs1` the figure was -1%; with `CCCCn1c(N)c(N(CCC(C)C)C(=O)c2ccc([N+](=O)[O-])o2)c(=O)[nH]c1=O`, 5.32%. With `CC(=O)Nc1ccc(S(=O)(=O)N2CCC(N(C)CCC(C)C)CC2)cc1` the figure was 6.97%; with `COc1ccc(NC(=O)COC(=O)c2ccncc2)c(OC)c1`, -1.11%; with `C=C1C(=O)OC2C1CCC(C)=CCCC1(C)OC21` (stereo not given), 17.6% (active).

Consider `CC1CCN(C(=O)COC(=O)c2cc(S(=O)(=O)N3CCOCC3)ccc2Cl)CC1`, for which the activation is -1.57%. The same measure for `COc1ccccc1CN1CCN(Cc2cc(OC)c(OC)cc2OC)CC1`: 25.8% (active); for `COc1ccccc1C(c1nnnn1CC1CCCO1)N1CCN(c2ccccc2)CC1` (stereo not given): -1.76%; for `O=C(CN1C(=O)NC2(CCCCCC2)C1=O)Nc1ccc([N+](=O)[O-])cc1`: -2.54%. The same measure for `Cc1ccc(OCc2nnc(NC(=O)OCC(C)C)s2)cc1`: -4.72%; for `Cc1ccc(OC(=O)c2ccccc2C(=O)OCC(F)(F)C(F)F)cc1`: -7.85%; for `Cc1ccc(NC(=O)CCOc2ccccc2)cc1S(=O)(=O)Nc1ccccc1Cl`: 15.2% (active). With `CCC/C=C(\CCC)C(NC(=O)Cc1ccccc1)c1ccc(C(=O)OC)cc1` (stereo not given) the figure was -7.9%; with `COc1ccc(C)cc1N(C(=O)Cn1nnc(-c2ccc(C)o2)n1)C(C(=O)NC1CCCC1)c1ccncc1` (stereo not given), -2.27%.

For `O=C(NCCCN1CCCCCC1)C1CC(=O)N(C2CCCC2)C1` (stereo not given), the activation is 2.65%.

As to `Cn1c2c(c(=O)n(C)c1=O)C(c1ccc(O)cc1)Nc1ccccc1O2` (stereo not given), the activation is 27% (active). `CCOC(=O)N1CCN(C(=O)CN(C2CCCCC2)S(C)(=O)=O)CC1`: the activation was 7.43%. With `COc1cccc(OC)c1OCCN1CCN(C(=O)c2ccco2)CC1` the figure was 14.4% (active). Consider `O=C(NCc1ccccc1Cl)C1CCN(S(=O)(=O)c2cccc3nonc23)CC1`, for which the activation is 0.64%. With `O=C(O)C1CC=CCC1C(=O)NCCc1ccccc1` (stereo not given) the figure was 7.31%; with `O=C(Oc1ccc2c(c1)CCC2)N1CCOCC1`, -4.84%; with `CCOC(=O)c1cc(-c2ccccc2C)n(Cc2cc(C)no2)n1`, 22.5% (active). With `C[C@@H]1CN([C@@H](C)CO)C(=O)c2cc(Br)cnc2O[C@H]1CN(C)Cc1ccc(-c2ccccc2)cc1` the figure was -1.74%; with `O=C(Nc1cccc2c1CCCC2)C1CCN(C(=O)NC2CCCCC2)CC1`, 2.77%; with `CCc1ccccc1NC(=O)CCOc1ccccc1`, 1.35%. For `O=C(Nc1cccc(Cc2ccccc2)c1)Nc1ccc2nc([C@@H]3O[C@H](CO)[C@@H](O)[C@H](O)[C@H]3O)[nH]c2c1`, the activation was -13%.

On to `NC(=O)c1ccc(CN2CCC(Cc3ccccc3)CC2)cc1`, for which the activation is -5.52%. With `Cc1cccnc1C(NC(=O)C1CCN(Cc2ccc(Cl)c(Cl)c2)CC1)c1ccc(Cl)cc1` (stereo not given) the figure was 16.4% (active).

With `CC1CCCCC1NC(=O)CCS(=O)(=O)c1ccc2c(c1)NC(=O)CO2` (stereo not given), the activation was 1.84%. In the case of `CCCCN(CC)C(=O)c1ccc2c(c1)OCO2`, the activation was 1.68%. For `CCCCn1nc(C(=O)Nc2cccc(C(=O)NC3CC3)c2)c2ccccc2c1=O`, the activation was 2.3%. With `O=C(c1ccco1)N1CCN(C(=O)c2ccc(COc3ccc(F)cc3)o2)CC1` the figure was 2.33%; with `Cc1ccc(S(=O)(=O)NN=C2CC(C)(C)CC(=O)C2(C)C)cc1`, -0.12%; with `C=CCn1c(=NC(=O)c2ccc(S(=O)(=O)N3CCCC3)cc2)sc2cc(NC(C)=O)ccc21`, 1.21%. For the molecule `Cc1nc2ccccc2nc1CC(O)(c1ccccc1)c1ccccc1`, the activation is 1.95%.

Take `COCc1cc(C(C)=O)ccc1OC`: the activation is 2.94%.

For `COc1ccc(N)cc1NC(=O)CN1CCOCC1`, the activation is -3.94%. In the case of `C[C@@H]1C(c2ccc(F)cc2)=NN(c2ccc(Br)cc2)[C@H]1C(=O)N1CCOC1=O`, the activation is -5.98%.

For the molecule `COc1ccc(N2CCN(S(=O)(=O)c3cc4c5c(c3)C(C)C(=O)N5CCC4)CC2)cc1` (stereo not given), the activation was 4.42%.

On to `CS(=O)(=O)c1ccc(Cl)c(NC(=O)COC(=O)c2cccc(S(=O)(=O)N3CCCC3)c2)c1`, for which the activation was -2.1%. The same measure for `O=C(Nc1ccc2c(c1)[C@@H]1C[C@@H](CC(=O)N3CCCCC3)O[C@@H](CO)[C@@H]1O2)NC1CCCCC1`: 15.4% (active).

For `CSc1ncnc2c1ncn2CCCNCC(C)c1ccccc1` (stereo not given), the activation was -3.42%. The same measure for `CCOC(=O)c1ccc(NC(=O)CCn2c(=O)oc3ccccc32)cc1`: -5.94%; for `Cc1cc(OCCN2CCCC2)cc(C(C)C)c1`: -5.99%; for `CCCCn1c(N)c(N(CC(C)C)C(=O)CSc2ccc([N+](=O)[O-])cc2)c(=O)[nH]c1=O`: 20.3% (active). Take `Cc1cccc(CN2CCN(C3CN(Cc4cn(Cc5ccccc5F)nn4)S(=O)(=O)C3)CC2)c1` (stereo not given): the activation was 7.98%. The same measure for `N#Cc1c(NC(=O)C2CC(Cl)=CCC2C(=O)O)sc2c1CCCCC2` (stereo not given): 5.86%; for `Cc1cc(C(=O)OCC(=O)N2c3ccccc3NC(=O)C2(C)C)c(C)n1-c1ccccc1`: 15.2% (active); for `CCCC1CCC(=NNC(=S)NCCc2ccccc2)CC1` (stereo not given): 0.18%. As for `Cc1ccc(/C=C/C(=O)OCC(=O)NCc2ccc(Cl)cc2)o1`, the activation is -2.51%.

As to `Cc1ccc(S(=O)(=O)C2C(=O)NC3(C)CC2c2ccccc2O3)cc1` (stereo not given), the activation was -3.98%. With `CCC(C)N1CC(=O)N2Cc3[nH]c4ccccc4c3C[C@H]2C1=O` (stereo not given in full) the figure was -3.21%; with `Cn1c(=NC(=O)c2ccco2)sc2cccc(F)c21`, 2.52%.

For the molecule `CC(C(=O)N(C)CC(=O)Nc1ccccc1C(F)(F)F)N1C(=O)c2ccccc2C1=O` (stereo not given), the activation was -1.36%. With `COC(=O)c1ccc2nc(-c3ccccc3)c(Cc3ccc(OC)cc3C)n2c1` the figure was -0.62%; with `O=C(CNCc1cccs1)Nc1cc(S(=O)(=O)N2CCCC2)ccc1Cl`, 17.4% (active). With `CCCCC1N2CC3([N+](=O)[O-])CN1CC([N+](=O)[O-])(C2)C3(C)C` (stereo not given) the figure was -2.15%; with `Cc1cccc(C)c1Cn1c(C)c(C(=O)NCc2cccc(Cl)c2)sc1=O`, 0.95%. Regarding `COc1ccc(CN2CC(C(=O)NCCN3CCN(c4ccccc4F)CC3)CC2=O)cc1` (stereo not given), the activation was -3.29%. `O=C(c1ccncc1)N1CCN(S(=O)(=O)c2cc(C(F)(F)F)cc(C(F)(F)F)c2)CC1`: the activation was -5.52%. With `O=C(c1ccc2ccccc2n1)N1CCN(c2ccccc2Cl)CC1` the figure was 7.25%. With `Cc1ccc(C(=O)NCC(=O)OCc2nnc(-c3ccccc3)o2)cc1` the figure was 14.8% (active); with `COC(=O)c1ccc(-c2c(-c3ccccc3)ncc3cc(OC)c(OC)cc23)cc1`, 6.54%. The same measure for `COc1ccc(NS(=O)(=O)c2cc(C(=O)Nc3ccccc3C(=O)O)ccc2C)cc1`: 17.9% (active); for `COc1ccc(/C(O)=C2/C(=O)C(=O)N(c3nc(C)c(C)s3)C2c2ccco2)cc1` (stereo not given): 0.59%.

On to `Cc1cc(C)cc(NC(=O)COc2coc(CN3CCN(c4ccccc4)CC3)cc2=O)c1`, for which the activation was 6.93%.
